This passage reports Potency results from PubChem BioAssay AID1963320 (National Center for Advancing Translational Sciences (NCATS), 2024).

In all, about 1,300 compounds went through this assay and about 560 (43%) were called active. Another 39% or so got no clear call; they are omitted. The call rests on the fitted dose curve; in most records, active means well fitted inhibition curve with a large enough effect; inconclusive means small, poorly fitted or top-dose-only effect; inactive means flat fitted curve, though single readings scatter. So high a share suggests a set chosen from earlier hits. Not all results are given here.
Further: nearly all actives have a fitted effect of over 70% in size.
Potency means the concentration at half of the fitted maximal effect.

Chain of Luciferin 4-monooxygenase (Photinus pyralis) (P08659 whole entry, looked up): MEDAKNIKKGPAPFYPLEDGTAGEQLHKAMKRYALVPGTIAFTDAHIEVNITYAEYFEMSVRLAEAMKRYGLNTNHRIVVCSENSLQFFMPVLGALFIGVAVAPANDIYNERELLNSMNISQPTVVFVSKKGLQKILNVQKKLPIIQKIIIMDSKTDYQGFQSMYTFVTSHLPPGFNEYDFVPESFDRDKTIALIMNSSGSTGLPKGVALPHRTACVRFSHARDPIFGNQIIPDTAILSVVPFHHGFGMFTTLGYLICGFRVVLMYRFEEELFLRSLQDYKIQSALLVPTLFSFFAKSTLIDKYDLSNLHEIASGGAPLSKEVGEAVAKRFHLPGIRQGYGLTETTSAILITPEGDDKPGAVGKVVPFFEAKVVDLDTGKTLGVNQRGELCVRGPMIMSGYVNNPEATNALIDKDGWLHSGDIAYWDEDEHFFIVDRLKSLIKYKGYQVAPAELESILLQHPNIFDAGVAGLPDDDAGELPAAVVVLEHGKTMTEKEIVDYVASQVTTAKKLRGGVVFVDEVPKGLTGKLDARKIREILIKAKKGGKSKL

This assay concerns the target Luciferin 4-monooxygenase (Photinus pyralis) (UniProt P08659). Kind of assay: Firefly luciferase (FLuc-C-HiBiT) enzymatic inhibition screen - Functional assay. The following applies: purified FLuc-C-HiBiT enzyme, luciferin luminescence; series mostly up to 32.7 µM. An excerpt: PI: James Inglese Ph.D. National Center for Advancing Translational Sciences (NCATS), National Institute of Health (NIH), Maryland Discovery and optimization of novel protein-binding ligands underlies many of the methods and applications of biology, drug discovery, clinical diagnostics, and environmental toxicology. Assays for detecting the interaction of, for example, a molecule with a macromolecular target also referred to here as the target of interest (TOI) is dependent on a compatible output technology. Depending on the nature and knowledge surrounding the TOI, whether a receptor, enzyme, regulatory subunit or scaffold, or a sequence-defined nucleic acid folded into a complex tertiary structure, assay strategies can vary widely. Here we exploit ligand-biased changes in the structural dynamics of the target protein to control reporter alpha complementation allowing a non-competitive, non-functional, non-separation measure of ligand-target interaction. […] Secondly, we show the specificity and sensitivity of the SDR for the Abelson tyrosine kinase (ABL1) compared to the serine/threonine protein kinase A, using an enriched chemical library of 128 compounds selected, in part, for activity annotated with ABL1 kinase activity using the Pharos database (3). References: (1) A. S. Dixon et al., NanoLuc Complementation Reporter Optimized for Accurate Measurement of Protein Interactions in Cells. ACS Chem Biol 11, 400-408 (2016). […] Chemistry & Biology, 19, 1060 - 1072 (2012). (3) K. J. Kelleher et al., Pharos 2023: an integrated resource for the understudied human proteome. Nucleic Acids Res 51, D1405-D1416 (2023).
1. Reagent. Dispense 4 uL FLuc-C-HiBiT enzyme-buffer solution per well at a final enzyme concentration of 10 nM with or without 10 uM ATP into columns 2-48 of white, solid bottom medium bind 1536-well plates (Greiner Bio-One) by BioRaptr 2. Dispense respective buffer without enzyme at 4 uL/well in column 1 of assay plates. 2. Compounds. Library compounds and PTC124 control added at 23 nL per well, transfer by Pin Tool. 3. Incubation. Incubate enzyme and compounds at room temperature for >30 min, protect from light. 4a. Reagent. (Functional assay) Add 3 uL of D-luciferin substrate at final (KM) concentration of 10 uM/well of assay plates for FLuc enzymatic assay, in the presence of ATP. 5. Incubation. Incubate enzyme and substrate or detection reagent at room temperature for 5-10 min, protect from light. 6a. Detector. Functional assay measured using CCD-based camera (ViewLux) with settings as follows: Exposure, 10 sec; Gain, High; Speed, Slow; Binning, 2X. REFERENCES: Inglese J, Shamu CE and Guy RK, Reporting data from high throughput screening of small molecule libraries, Nature Chemical Biology, 2007, 3(8): 438-441. doi.org/10.1038/nchembio0807-438.
In general terms: The HiBiT peptide binds its large partner to form an active luciferase.
Turning to `CCC(CC)c1nn2cc(-c3ccccc3)nc2s1`, the Potency was 881 nM (active).

Turning to `Cc1ccc(C(=O)Nc2ccc(-c3nc4ccccc4s3)c(O)c2)cc1`, the Potency result was “inactive”.

Regarding `OCCN1CCN(c2nc(N3CCCCC3)c3cnn(-c4ccc(Cl)cc4)c3n2)CC1`, the Potency entry is “inactive”.

For `O=C(NCc1ccc(F)c(Cl)c1)C1CCN(C(=O)c2ncn3c2COC(c2ccccc2)C3)CC1` (configuration not stated), the Potency is 3510 nM (active).

As to `Cc1ccc(Cl)cc1-n1ncc2c(N3CCC(C(N)=O)CC3)ncnc21`, the Potency result is “inactive”.

Regarding `O=C(Nc1ccccc1)c1nc2c(o1)CCN(Cc1cccc(Cl)c1)CC2`, the Potency was 10100 nM (active).

Turning to `COc1ccc(C)cc1NC(=O)Nc1cccc(-c2ccc(N3CCCCC3)nn2)c1`, the Potency was 1110 nM (active).

In the case of `Cc1cccc(C(=O)Nc2ccc(-c3nc4ccccc4s3)c(C)c2)c1`, the Potency is 9890 nM (active).

Regarding `Cc1nn(-c2ccc(C(C)C)cc2)c(C)c1[C@@H]1C=C[C@@H](NC(=O)CC2(CC(=O)O)CCCC2)C1`, the Potency result is “inactive”.

`Cc1ccc(-c2nc(C(=O)N3CCN(c4ccccn4)CC3)no2)cc1`: the Potency is 7850 nM (active).

With `Cc1ccc(CSc2nc3cccnc3n2Cc2ccc(C(=O)NC3CC3)cc2)cc1`, the Potency is 394 nM (active).

Regarding `Cc1cc(C)n(CCC(=O)N2CCC(Cc3noc(C4CC4)n3)C2)n1` (configuration not stated), the Potency entry is “inactive”.

Consider `CN1CCN(C[C@@H]2CN(C(=O)CCCc3ccccc3)C[C@@H]2CO)CC1`, for which the Potency result is “inactive”.

With `COc1ccc(C(=O)Nc2onc3c2CCCC3)cc1`, the Potency is 1970 nM (active).

For the compound `CCOC(=O)C1CCN(C(=O)c2cccc3c2CCN3C(=O)Nc2ccccc2)CC1`, the Potency was 1760 nM (active).

Turning to `O=C(NCC1CC1)C1CCN(C(=O)c2ncn3c2COC(c2ccccc2)C3)CC1` (configuration not stated), the Potency was 7000 nM (active).

As for `Fc1ccc(Nc2nc(-c3ccccc3F)no2)cc1`, the Potency is 9890 nM (active).

Turning to `COc1ccc(-c2ncc3c(n2)OCCN(CC2CC2)C3=O)cc1`, the Potency was 8050 nM (active).

As to `Cc1c(NC(=O)C(C)(C)C)cccc1-c1nc2ccccc2s1`, the Potency was 5560 nM (active).

For the compound `COc1ccccc1OC1(C(=O)O)CCN(c2ncnc3nc[nH]c23)CC1`, the Potency result is “inactive”.

As for `CC(=O)NC1(C)CN(Cc2ccc(-c3ccc4c(ccn4C)c3)s2)C1`, the Potency is 2860 nM (active).

With `COc1ccc(-c2nc3ccccc3s2)cc1NC(=O)COc1ccccc1C`, the Potency result was “inactive”.

For `O=C(CSc1ccc(F)cc1)Nc1ccccc1-c1nc2ccccc2s1`, the Potency entry was “inactive”.

As to `CC(=O)Nc1ccc(NC(=O)CCCc2nc(-c3ccc(C(C)(C)C)cc3)no2)cc1`, the Potency is 4950 nM (active).

In the case of `COc1cccc(-c2nc3ccc(-c4ccc5c(c4)OCO5)cc3o2)c1OC`, the Potency is 2480 nM (active).

For `O=C(Nc1nc2c(s1)CCCC2)c1ccccc1F`, the Potency is 556 nM (active).

With `CCNC(=O)C1C(c2cccc(NC(=O)c3ccc(OC)cc3)c2)OC(=O)N1Cc1ccc(C)cc1` (configuration not stated), the Potency is 3940 nM (active).

Regarding `Cc1cccc(-c2cccc(NC(=O)C3CCCN(C(=O)CC(F)(F)F)C3)c2)c1` (configuration not stated), the Potency entry is “inactive”.

Regarding `OCC1CCCN(c2ncnc3c2cnn3-c2ccccc2)C1` (configuration not stated), the Potency is 394 nM (active).

Regarding `CCN(c1ncnc2c1cnn2-c1ccc(C)cc1)C1CCCCC1`, the Potency is 881 nM (active).

On to `O=C(NCc1ccccc1)C1CCN(C(=O)c2ncn3c2COC(c2ccccc2)C3)CC1` (configuration not stated), for which the Potency is 2210 nM (active).

`CN(CCc1cn[nH]c1)c1ccc(-c2nc(-c3ccccc3F)no2)cn1`: the Potency is 3130 nM (active).

`CC(C)C(=O)Nc1cc(-c2nc3ccccc3s2)ccc1Cl`: the Potency entry was “inactive”.

On to `O=C(/C=C/c1ccccc1)Nc1cc(-c2nc3cc(Cl)ccc3o2)ccc1Cl`, for which the Potency result was “inactive”.

Turning to `COc1ccc(CC(=O)Nc2ccc(-c3nc4ccccc4s3)c(C)c2)cc1`, the Potency result was “inactive”.

Regarding `Oc1ccc(-c2nc(C3CC3)nc3c2CCN(Cc2cccc(F)c2)CC3)cc1`, the Potency result was “inactive”.

As for `O=C([C@@H]1C[C@@H](O)[C@H](O)[C@@H]2NC(=S)N(c3ccc(OC(F)(F)F)cc3)[C@@H]21)N1CCCCC1`, the Potency entry was “inactive”.
